Laboratory results published in PubChem BioAssay (NCATS).

target: Lysosomal acid glucosylceramidase (Homo sapiens) (UniProt P04062); assay: Glucocerebrosidase-p2 (AID 348); settings: purified GBA, blue fluorogenic substrate, 40 min
Source text: Beta-glucocerebrosidase catalyzes the hydrolysis of beta-glucocerebroside to glucose and ceramide. The inherited deficiency of beta-glucocerebrosidase results in Gaucher disease, which is characterized by a wide variety of symptoms including hepatosplenomegaly, anemia, thrombocytopenia, bony lesions and bone marrow infiltration with characteristic storage cells, known as Gaucher cells. There are also forms of the disorder affecting the central nervous system. Patients with the same genotypes can manifest with diverse clinical presentations and it is believed that improper folding and trafficking of beta-glucocerbrosidase may contribute to the phenotypes observed.
Low molecular weight molecules, acting as chaperones, may potentially restore trafficking of misfolded beta-glucocerebrosidase from the endoplasmic reticulum to the lysosomes, thereby enhancing functional lysosomal beta-glucocerebrosidase activity.
Using normal beta-glucocerebrosidase, an assay was developed to screen for small molecule inhibitors that could potentially act as molecular chaperones on the mutant forms [developed with NIH investigator Dr. Ellen Sidransky#s laboratory]. Two pro-fluorescent substrates were chosen for two screens against a small molecule library. One beta-glucocerebrosidase assay used Resorufin beta-D-Glucopyranoside (Marker Gene Technology Inc.), generating a red fluorescent product. The second assay used […] fluorescent product. The Km for the Resorufin beta-D-Glucopyranoside and Fluorescein di-beta-D-Glucopyranoside were determined to be 71.2 uM and 855 uM, respectively. The IC50 values of Conduritol B Epoxide, a known glucocerebrosidase inhibitor, were determined to be 87.5 uM and 117 uM, respectively. The use of two difference pro-fluorescent substrates in the screens helped to eliminate false positives. All compounds were screened in a titration series resulting in AC50s (e.g., IC50s or EC50s). Data normalization and AC50 calculations were accomplished using GeneData software.
NCGC Assay Protocol Summary
Both enzyme and substrate were diluted in buffer composed of 50mM citric acid/KH2PO4, 10mM sodium taurocholate and 0.01% tween-20 at pH 5.9. The final concentration of the enzyme was 0.2 nM in both assays. The compound library was titrated in 7 to 15 concentrations for the primary screens with a final concentration ranging from 0.6 nM to 50 uM. This particular assay protocol is for the "blue" substrate, and it was performed in 1536-well plate format as follows:
Blue fluorescence substrate assay:
1 uL substrate (final concentration of 80 uM)
Incubate at room temperature (RT) for 40 minutes
3 uL stop solution (1 M NaOH and 1 M glycine in water)
Read the plate in Viewlux plate reader (Ex=365(10) and Em=440(10)).
Potency is the fitted concentration of half-maximal effect.

Chain of Lysosomal acid glucosylceramidase (Homo sapiens) (P04062 whole entry, looked up): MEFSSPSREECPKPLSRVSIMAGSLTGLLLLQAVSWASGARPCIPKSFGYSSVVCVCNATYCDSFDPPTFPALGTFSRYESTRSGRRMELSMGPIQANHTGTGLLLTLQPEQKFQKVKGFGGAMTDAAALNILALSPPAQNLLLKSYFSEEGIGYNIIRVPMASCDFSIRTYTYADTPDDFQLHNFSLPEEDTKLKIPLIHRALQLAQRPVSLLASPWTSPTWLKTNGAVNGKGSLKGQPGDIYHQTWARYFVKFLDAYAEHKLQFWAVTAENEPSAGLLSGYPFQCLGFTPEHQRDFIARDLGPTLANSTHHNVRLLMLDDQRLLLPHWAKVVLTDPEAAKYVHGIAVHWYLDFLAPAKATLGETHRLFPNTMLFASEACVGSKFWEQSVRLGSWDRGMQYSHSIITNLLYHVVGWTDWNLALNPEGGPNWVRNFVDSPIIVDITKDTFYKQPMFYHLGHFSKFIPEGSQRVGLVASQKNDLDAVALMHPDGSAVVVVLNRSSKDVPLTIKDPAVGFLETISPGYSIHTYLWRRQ

Potency, inactive:
COc1ccc(C(=O)N2CCC3(CCN(C(=O)Nc4cccc(F)c4)CC3)CC2)cc1 > 11.4 µM
COCCn1c(=O)c(-c2cccs2)nc2cnc(N3CCOCC3)nc21 > 11.4 µM
Cc1nc2cncnc2n(Cc2ccccc2Cl)c1=O > 11.4 µM
COc1ccc(Oc2ncc3nc(-c4cccs4)c(=O)n(Cc4cccc(OC)c4)c3n2)cc1 > 11.4 µM
COc1ccccc1CN1CCCC2(CCN(C(=O)c3cc(C(F)(F)F)cc(C(F)(F)F)c3)CC2)C1 > 11.4 µM
CN(C)c1cc(-c2cccc(NS(C)(=O)=O)c2)ncn1 > 11.4 µM
COC(=O)N1CCC2(CCCN(c3ncccn3)C2)CC1 > 11.4 µM
COc1ncc2nc(CCc3ccccc3)c(=O)n(CCC#N)c2n1 > 11.4 µM
COc1ccc2[nH]cc(CCNc3ncncc3-c3ccccc3CN(C)C)c2c1 > 11.4 µM
COc1ccc(-n2c(=O)c(-c3ccc(F)cc3)nc3cncnc32)cc1 > 11.4 µM
CN(C)c1ncc2nc(-c3ccc(Cl)cc3)c(=O)n(C3CC3)c2n1 > 11.4 µM
CC(C)CN1CCCC2(CCN(C(=O)c3cccc(F)c3)CC2)C1 > 11.4 µM
CS(=O)(=O)N1CCC2(CC1)CN(Cc1ccc(C#N)cc1)C2 > 11.4 µM
CN(C)c1ncc2nc(-c3ccc(Cl)cc3)c(=O)n(C[C@H]3CCCO3)c2n1 > 11.4 µM
FC(F)(F)c1ccccc1-c1ccc2ncnc(NC3CC3)c2c1 > 11.4 µM
CC(=O)NCCNc1ncnc2ccc(-c3ccc4c(c3)OCO4)cc12 > 11.4 µM
CS(=O)(=O)N1CCC2(CCCN(Cc3ccc(C#N)cc3)C2)CC1 > 11.4 µM
COc1ccccc1-c1nc(N(C)Cc2ccco2)c2ccccc2n1 > 11.4 µM
COCC(=O)N1CCC2(CC1)CN(c1ccncc1)C2 > 11.4 µM
CN(C)C(=O)c1ccc(-c2ccc3ncnc(N(C)Cc4ccco4)c3c2)cc1 > 11.4 µM
COCC(=O)N1CCC[C@@]2(CCN(c3ccccc3)C2)C1 > 11.4 µM
O=C(c1cnccn1)N1CCC2(CC1)CN(Cc1cc(C(F)(F)F)cc(C(F)(F)F)c1)C2 > 11.4 µM
O=C(c1ccncc1)N1CCC[C@@]2(CCN(c3ccncc3)C2)C1 > 11.4 µM
CN(C)c1ncc2nc(CCc3ccccc3)c(=O)n(C3CC3)c2n1 > 11.4 µM
COc1ccc(Oc2ncc3ncc(=O)n(C4CC4)c3n2)cc1 > 11.4 µM
CC(C)NC(=O)N1CCC2(CC1)CCN(C(=O)c1cnccn1)CC2 > 11.4 µM
CC(=O)N1CCC2(CC1)CN(Cc1cc(C(F)(F)F)cc(C(F)(F)F)c1)C2 > 11.4 µM
Cn1cccc1C(=O)N1CCC2(CCCN(C(c3ccccc3)c3ccccc3)C2)CC1 > 11.4 µM
COCC(=O)N1CCC2(CC1)CCN(C(=O)NC(C)C)CC2 > 11.4 µM
COc1ncc2nc(-c3ccc(Cl)cc3)c(=O)n(CCc3ccccc3)c2n1 > 11.4 µM
Cc1noc(C)c1-c1nccc(N(C)C)n1 > 11.4 µM
COc1ccc(-c2nc3cnc(N4CCN(C)CC4)nc3n(C3CC3)c2=O)cc1 > 11.4 µM
O=C(c1cccc(F)c1)N1CCC2(CC1)CCN(c1ccc(-c3ccccc3)cc1)CC2 > 11.4 µM
N#Cc1ccc(CN2CC3(CCN(C(=O)c4cccc(F)c4)CC3)C2)cc1 > 11.4 µM
COc1ccc(Oc2ncc3nc(-c4ccc(OC)cc4)c(=O)n(CCC#N)c3n2)cc1 > 11.4 µM
O=C(c1ccco1)N1CCC2(CC1)CN(c1ccccn1)C2 > 11.4 µM
O=c1c(-c2ccccc2)nc2cnc(N3CCOCC3)nc2n1Cc1cccs1 > 11.4 µM
CC(C)CN1CC2(CCN(C(=O)c3cnccn3)CC2)C1 > 11.4 µM
O=C(c1cnccn1)N1CCC2(CCCN(c3ncccn3)C2)CC1 > 11.4 µM
COCC(=O)N1CCC2(CCCN(Cc3ccc(C#N)cc3)C2)CC1 > 11.4 µM
